# CYP2C9 act – CYP2C9 (human) activation. activation factor at 5 µM. actives 1.4% (n = 96,000). P11712. recombinant CYP2C9, luciferin-H conversion, luminescence; stronger effect = higher value; factor 1 = untreated enzyme, 0 = blocked. AID 1024;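 active = activation factor of 2 or more for CYP2C9 at a 5 µM dose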;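 also: 0 = sulfaphenazole-blocked wells and 1 = vehicle-only wells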
# Target sequence (P11712 whole entry, looked up): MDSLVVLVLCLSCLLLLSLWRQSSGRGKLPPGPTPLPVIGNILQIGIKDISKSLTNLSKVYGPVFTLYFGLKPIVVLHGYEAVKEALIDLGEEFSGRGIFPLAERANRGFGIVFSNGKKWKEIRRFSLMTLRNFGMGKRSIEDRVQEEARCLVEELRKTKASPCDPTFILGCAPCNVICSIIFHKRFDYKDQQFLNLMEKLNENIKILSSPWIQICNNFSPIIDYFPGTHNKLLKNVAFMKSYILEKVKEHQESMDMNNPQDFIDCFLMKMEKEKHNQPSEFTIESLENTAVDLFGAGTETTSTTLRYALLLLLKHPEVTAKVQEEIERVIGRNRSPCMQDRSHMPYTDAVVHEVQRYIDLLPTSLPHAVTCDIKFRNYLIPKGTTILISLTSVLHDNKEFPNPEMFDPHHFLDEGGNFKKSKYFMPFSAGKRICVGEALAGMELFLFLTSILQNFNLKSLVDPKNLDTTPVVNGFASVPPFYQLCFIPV
# PostGolgi ctrl – yeast control strain growth, post-Golgi counter-screen | efflux-deficient yeast background strain, growth absorbance A615, 16 h | inhibition, % at 10 µM | actives 5% (n = 98,000)
# CYP2C19 activ – cytochrome P450 2C19 (human) activation; recombinant CYP2C19, luciferin-H EGE luminescence; stronger effect = higher value; 0 = fully inhibited enzyme, 1 = untreated enzyme; activation factor at 5 µM; 96,000 tested, under 10 active; AID 1025;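 active = activation factor of at least 2 at 5 µM in the primary screen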;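 also: 0 = wells with 2.5 mM tranylcypromine and 1 = vehicle-only wells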
# CYP2C19 inh – blocks human cytochrome P450 2C19; inhibition, % at 5 µM; actives 21% (n = 96,000); AID 778; CYP2C19 Supersomes, luciferin-H EGE luminescence, 30 min;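 active = CYP2C19 inhibition above a set limit at 5 µM in the primary screen, cut at about 50% in these data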;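 also: plate controls were negative control wells for no effect and 2.5 mM tranylcypromine positive control for full effect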
# CYP2C9 inhib – inhibitors of human CYP2C9 | P11712 | CYP2C9 Supersomes, luciferin-H conversion, luminescence | inhibition, % at 5 µM | actives 20% (n = 96,000) | AID 777;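 active = blocking of liver enzyme CYP2C9 beyond about 50% at 5 µM, limit read from the data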
# PostGolgi yeast – growth inhibition of a yeast mutant, post-Golgi transport screen; inhibition, % at 10 µM; actives 0.9% (n = 98,000); post-Golgi transport phenotypic cell assay;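 also: yeast cells grown in 1536-well plates; yeast grown about 18 h at 30C before absorbance read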
# Numbers without * were called inactive; nt = no result given. An excerpt weighted towards active compounds, which were near 32% of everything screened. Rule as the data show it, unless noted: active = inhibition above about 30%; inactive = the rest.
SMILES,CYP2C9 act,PostGolgi ctrl,CYP2C19 activ,CYP2C19 inh,CYP2C9 inhib,PostGolgi yeast
CN1CCN(C(=O)c2cc3c(C(F)(F)F)nn(C)c3s2)CC1,1.2,5,1,-3,-20,6
CCOP(=O)(c1ccccc1)C1(C#N)CCCC1 (centres undefined),1.1,8,1.2,-16,-13,1
CC(=O)N1CN(S(=O)(=O)c2ccc(C)cc2)CC1C (centres undefined),1,0,0.7,30,-4,24
COc1ccc(-c2nc(CSCC(=O)NC3CCCc4ccccc43)c(C)o2)cc1 (centres undefined),0.4,11,0.4,63*,58*,11
CC1CCCC(C)N1C(=O)CN1C(=O)C(C)(C)Oc2ccc(C(=O)NC3CCCC3)cc21 (centres undefined),1,3,1.2,-19,-3,-5
COCCNC(=O)CN1CCC(n2c(C)nc3cc(C(F)(F)F)ccc32)CC1,1,5,0.8,16,4,1
CCOC(=O)c1sc(N)nc1C(C)(C)C,0.6,-6,0.4,58*,42,-19
O=S(=O)(Cc1ccccc1)NCc1cccnc1,1,-5,1,-4,0,16
O=C(c1cn(-c2ccccc2)nc1-c1ccncc1)N1CCCCC1,0.5,5,0.5,52*,48,-6
Cn1nc(-c2ccc(C(=O)Nc3cccnc3)cc2)c2ccccc2c1=O,0.5,-4,0.4,58*,53*,0
O=C(Nc1ccccc1C(=O)N1CCOCC1)c1cccnc1,1.2,12,0.9,11,-17,12
CCCn1c(SCC(=O)c2cc(C)ccc2C)n[nH]c1=O,0.9,3,0.9,10,13,-3
CN(C)CCNc1ncnc2c1sc1nc(N3CCOCC3)c3c(c12)CC(C)(C)SC3,0.9,16,0.9,15,10,9
Cc1cccc(NC(=O)c2oc3c(c2C)C(=O)CC(C)(C)C3)n1,0.8,2,1,4,18,3
O=C(NCc1ccccc1Cl)c1cnn2cccnc12,1.7,9,0.6,41,-68,0
COc1ccc(-c2noc(C3CCCN(C(=O)c4cccs4)C3)n2)cc1 (centres undefined),0.1,14,0.1,85*,89*,0
CN(CC(=O)Nn1cnnc1)S(=O)(=O)c1ccc(Br)cc1,0.7,20,0.2,83*,35,-1
Cc1cccc(NC(=O)CSc2nnc(-c3ccc(S(=O)(=O)N4CCOCC4)cc3)n2C)c1,0.5,7,0,99*,52*,13
Cc1nnc(NC(=O)CSc2nnc(-c3ccc(S(=O)(=O)N4CCCC4)cc3)n2C)s1,nt,8,nt,nt,nt,4
CSc1nc(C)c2c(c1C#N)CCCC2,1.3,12,0.8,18,-27,19
COc1cccc(CNc2nc3nc(C)cc(=O)n3[nH]2)c1,1,14,1.1,-7,4,1
O=C(CCNS(=O)(=O)c1cccc2nsnc12)Nc1ccc2c(c1)OCCO2,0.6,16,0.9,10,37,-3
COC(=O)c1cc(NS(=O)(=O)c2ccc(OC)c(OC)c2)ccc1Cl,0.2,-3,0,100*,80*,-11
CCOC(=O)c1sc(NS(=O)(=O)c2ccc(C)cc2)nc1C,0.2,7,0.6,42,77*,1
CC(=O)c1c(C)[nH]c(C(=O)CSc2nnc(-c3ccc(Cl)cc3)n2CC2CCCO2)c1C (centres undefined),0.9,5,0.9,9,11,-7
SMILES,CYP2C9 act,PostGolgi ctrl,CYP2C19 activ,CYP2C19 inh,CYP2C9 inhib,PostGolgi yeast
CN(C)CCC(=O)c1ccc2c(c1)OCO2,1,-3,0.9,9,2,0
Cc1ccc2c(c1)[C@H]1OCC[C@H]1[C@@H](c1ccncc1)N2,0.2,-5,0,100*,84*,15
COc1cc2c(cc1OC)C1(Nc3c-2c(C)nn3-c2ccccc2)C(=O)Nc2ccccc21 (centres undefined),0.3,1,0.9,11,66*,5
CCN(CC)C(=O)N1c2ccccc2C=Cc2ccccc21,0.6,26,0.4,63*,41,1
COc1ccc(N2CCCCn3c2nc2c3c(=O)n(C)c(=O)n2C)cc1,0.6,4,0.7,32,36,15
O=C(Nc1ccc(Cl)cc1)c1ccc(-n2cccn2)c([N+](=O)[O-])c1,1.2,38*,1,-4,-18,12
CC(NC(=O)CSc1nc2ccccc2c(=O)n1CCCO)c1ccccc1 (centres undefined),0.1,1,0.3,72*,90*,-1
CCOC(=O)C1=C(C)N(c2nonc2NC(C)=O)C(N)=C(C#N)C1c1ccccc1F (centres undefined),0.3,0,0.3,73*,73*,1
COCc1c(C(=O)OCC(=O)N2c3ccccc3CC2C)oc2ccccc12 (centres undefined),1.1,-2,0.5,53*,-8,24
Cc1ccc(C(=O)c2coc3ccc(OCC(=O)O)cc23)cc1,0.9,11,1,3,13,3
CCCCCCCC(=O)N/N=C/c1cccnc1,0.7,6,0.6,39,27,4
Cc1ccc2[nH]c(=O)c(CN(Cc3ccc4c(c3)OCO4)Cc3nnnn3C3CCCC3)cc2c1,0.4,25,0.6,42,61*,1
O=S(=O)(c1ccc(-c2csc(=Nc3ccccc3)n2CCCN2CCOCC2)cc1)N1CCOCC1,0.6,8,0.4,56*,36,0
Cc1nn(Cc2c(F)c(F)c(F)c(F)c2F)c(C)c1NC(=O)c1nn(C)cc1[N+](=O)[O-],1,8,0.9,7,4,-28
Cn1c(=O)[nH]c(=O)c2c1nc(SCC(=O)O)n2CCc1ccccc1,1,7,1,-3,2,14
COc1ccc(CCNC(=O)CSc2nc3cc(Cl)ccc3o2)cc1OC,0.3,16,0.8,25,66*,-7
CCCC(C(=O)NC1CCCC1)N(Cc1cccs1)C(=O)c1snc(C(N)=O)c1N (centres undefined),0.8,4,0.7,28,19,-7
CC(C)Oc1ccc(C(CC(=O)O)NC(=O)CSc2ncn[nH]2)cc1 (centres undefined),1.1,25,1.1,-15,-13,9
CC(Oc1ccccc1Br)C(=O)N1CCc2ccccc21 (centres undefined),0.8,23,0.7,32,20,-8
CCC(CC)C(=O)N=C1SC2CS(=O)(=O)CC2N1CCc1ccc(OC)cc1 (centres undefined),0.2,7,0.2,80*,77*,2

# Screening data as filed in PubChem.
